Our source for the Inhibition values is ChEMBL document CHEMBL1157539, “Thousands of chemical starting points for antimalarial lead identification” (Nature, 2010).

Structures are written as SMILES.

What all share (type): functional
Experiment [1] relates to Plasmodium falciparum. As to the kind of experiment: GSK_TCMDC: Inhibition of Plasmodium falciparum 3D7 in whole red blood cells, using parasite LDH activity as an index of growth. Test compounds present at 2uM.
Experiment [2] has as its system Plasmodium falciparum. As to the kind of experiment: GSK_TCMDC: Inhibition of Plasmodium falciparum Dd2 in whole red blood cells, using parasite LDH activity as an index of growth. Test compounds present at 2uM.
In a further experiment the test system is HepG2. As to the kind of experiment: GSK_TCMDC: Percent inhibition of human HepG2 cell line. Test compounds present at 10uM.

By Inhibition is commonly meant the percentage by which the read-out fell short of the control. Read a low Inhibition as little suppression. In the case of `O=C(NCCNc1noc(-c2sccc2Br)n1)c1ccc(Cl)cc1`, the Inhibition is recorded as 93% with Plasmodium falciparum [1], 1% in the experiment with Plasmodium falciparum [2] and 0% in the experiment on HepG2.

As for `Cc1nc2ccc(-c3nc4cc(N)ccc4[nH]3)cc2[nH]1`, the Inhibition with Plasmodium falciparum [1] stood at 94%; in the experiment with Plasmodium falciparum [2], 80%; with HepG2, 6%.

Regarding `COc1ccc(CN(C)CCCCc2ccc(NC(=O)COc3cccc4sc5ccccc5c(=O)c34)cc2)cc1OC.O=C(O)C(=O)O`, the results for the Inhibition with Plasmodium falciparum [1], in the experiment with Plasmodium falciparum [2] and with HepG2 were 100%, 84% and 26%, respectively.

As to `O=C(NC1CCN(CCN2CCc3ccccc3CC2)CC1)c1ccc(-c2ccc(C(F)(F)F)cc2)cc1`, the Inhibition in the experiment on Plasmodium falciparum [1] came out at 99%; in the experiment with Plasmodium falciparum [2], 43%; in the experiment with HepG2 it was 45%.

Take `CN1CCCC(CN2CCN(Cc3cccc(-c4ccc(-c5nc6cc(F)ccc6[nH]5)cc4)c3)CC2)C1.O=C(O)C(F)(F)F` (stereo not drawn): the Inhibition in the experiment on Plasmodium falciparum [1] is recorded as 100%; in the experiment with Plasmodium falciparum [2], 100%; in the experiment with HepG2 it was 78%.

Consider `COc1ccc2cc(C(=O)NC3CCC(CCN4CCc5cc(C#N)ccc5C4)CC3)[nH]c2c1.Cl` (stereo not drawn), for which the Inhibition with Plasmodium falciparum [1] stood at 88%; in the experiment on Plasmodium falciparum [2], 0%; in the experiment on HepG2, 9%.

On to `Cn1cncc1C(=O)Nc1cccc(-c2ccc(-c3nc4cc(C(F)(F)F)ccc4[nH]3)cc2)c1`, for which the Inhibition in the experiment on Plasmodium falciparum [1] amounted to 97%; with Plasmodium falciparum [2], 98%; in the experiment with HepG2, 4%.

In the case of `COc1ccc(Nc2ccnc3cc4ccccc4cc23)cc1.Cl`, the Inhibition is reported as 100% with Plasmodium falciparum [1], 73% with Plasmodium falciparum [2] and 32% with HepG2.

Turning to `Cc1cc(NC(=O)c2cc(Br)ccc2Cl)n(-c2nc(C)c(C)c(=O)[nH]2)n1`, the Inhibition came to 91% in the experiment with Plasmodium falciparum [1], 83% with Plasmodium falciparum [2] and 54% in the experiment on HepG2.

Consider `Cl.c1cc2[nH]c(CCCCc3nc4cc(C5=N[C@H]6CCCC[C@H]6N5)ccc4[nH]3)nc2cc1C1=N[C@H]2CCCC[C@H]2N1`, for which the Inhibition amounted to 90% with Plasmodium falciparum [1], 88% in the experiment with Plasmodium falciparum [2] and 5% in the experiment with HepG2.

In the case of `O=C(Nc1ccccc1-c1nc2ccccc2s1)C(Cl)(Cl)Cl`, the Inhibition in the experiment with Plasmodium falciparum [1] came out at 97%; in the experiment with Plasmodium falciparum [2] it was 99%; with HepG2 it was 12%.

Consider `COc1ccc(CNCc2cccc(-c3ccc(-c4nc5cc(C(F)(F)F)ccc5[nH]4)cc3)c2)cc1.O=C(O)C(F)(F)F`, for which the Inhibition with Plasmodium falciparum [1] is reported as 100%; in the experiment with Plasmodium falciparum [2], 95%; in the experiment with HepG2, 23%.

Turning to `O=C(Nc1ccc(Cn2ncc(N3CCCNCC3)c(Cl)c2=O)cc1)Nc1cccc(Oc2ccccc2)c1.O=C(O)C(F)(F)F`, the Inhibition is 81% in the experiment with Plasmodium falciparum [1], 41% with Plasmodium falciparum [2] and 8% in the experiment with HepG2.

In the case of `CCCCN(C)CC#Cc1ccc(-c2ccc3[nH]c(C)c(Br)c(=O)c3c2)cn1`, the Inhibition with Plasmodium falciparum [1] is on record as 98%; with Plasmodium falciparum [2], 93%; in the experiment with HepG2 it was 3%.

For the molecule `O=C(Nc1cc(F)cc(F)c1)N1CCOC(CCN2CCC3(CCc4ccccc43)CC2)(c2ccc(Cl)c(Cl)c2)C1` (stereo not drawn), the results for the Inhibition with Plasmodium falciparum [1], with Plasmodium falciparum [2] and in the experiment on HepG2 were 100%, 86% and 32%, respectively.

Turning to `Cl.O=c1ccc2ncc(Cl)c3c2n1CC3CN1CCC(NCc2cc3c(cn2)OCCO3)CC1` (stereo not drawn), the Inhibition in the experiment with Plasmodium falciparum [1] was 96%; in the experiment with Plasmodium falciparum [2], 29%; with HepG2, 27%.

For `CN(C)S(=O)(=O)c1cc(-c2ccc3nccc(-c4cccc(S(N)(=O)=O)c4)c3c2)cnc1N`, the Inhibition was found to be 100% with Plasmodium falciparum [1], 98% with Plasmodium falciparum [2] and 35% in the experiment with HepG2.

On to `CCn1c(-c2nonc2N)nc2c(-c3ccccc3)ncc(OCCCCNCCc3ncc[nH]3)c21.O=C(O)C(F)(F)F`, for which the Inhibition stood at 92% in the experiment with Plasmodium falciparum [1], 42% in the experiment on Plasmodium falciparum [2] and 34% in the experiment on HepG2.

`Cl.OC(CN1CCN(c2cccc(Cl)c2)CC1)C(c1ccccc1)c1ccccc1` (stereo not drawn): the Inhibition is recorded as 85% with Plasmodium falciparum [1], 4% in the experiment with Plasmodium falciparum [2] and 0% in the experiment on HepG2.

As for `CC1(CCCCN2CCC(Cc3ccccc3)CC2)C(=O)Nc2ccccc21.Cl` (stereo not drawn), the Inhibition in the experiment with Plasmodium falciparum [1] worked out at 100%; with Plasmodium falciparum [2], 28%; with HepG2 it was 66%.

`Nc1nc(N)c2c(ccc3c2ccn3Cc2ccccn2)n1`: the Inhibition came out at 90% in the experiment on Plasmodium falciparum [1], 94% in the experiment with Plasmodium falciparum [2] and 66% in the experiment on HepG2.

As to `CC(=O)Nc1ncc(C(=O)Nc2cccc(-c3ccc(-c4nc5ccccc5[nH]4)cc3)c2)s1`, the results for the Inhibition in the experiment on Plasmodium falciparum [1], in the experiment on Plasmodium falciparum [2] and in the experiment with HepG2 were 100%, 66% and 12%, respectively.

For `CCNc1cc(C(=O)N[C@@H](Cc2ccccc2)[C@H](O)CN[C@H]2CCc3ccccc32)cc(N2CCCC2=O)c1`, the values for the Inhibition with Plasmodium falciparum [1], with Plasmodium falciparum [2] and in the experiment with HepG2 were 98%, 99% and 8%, respectively.

For `Cc1cc(=NN=Cc2ccccc2F)c2ccccc2[nH]1`, the Inhibition with Plasmodium falciparum [1] came to 100%; in the experiment with Plasmodium falciparum [2], 81%; in the experiment with HepG2, 14%.

Turning to `Cc1cc(N)c2cc(NC(=O)/C=C/c3ccccc3)ccc2n1`, the Inhibition in the experiment on Plasmodium falciparum [1] amounted to 100%; in the experiment with Plasmodium falciparum [2] it was 68%; with HepG2 it was 20%.

For `Cc1ccc(F)cc1S(=O)(=O)N1CCCCC(c2ccc(C(F)(F)F)cc2)=N1`, the Inhibition was 82% in the experiment on Plasmodium falciparum [1], 75% in the experiment on Plasmodium falciparum [2] and 8% in the experiment on HepG2.

With `O=C(NCCCCN1CCC2c3cccc(O)c3CCC21)c1ccc(-c2ccccc2)cc1` (stereo not drawn), the Inhibition turned out to be 81% with Plasmodium falciparum [1], 50% in the experiment on Plasmodium falciparum [2] and 23% in the experiment with HepG2.

Turning to `Cc1ccc(C(=O)Nc2cc(S(=O)(=O)N3CCCC3)ccc2OCC(F)(F)F)cc1`, the Inhibition is 93% in the experiment with Plasmodium falciparum [1], 3% with Plasmodium falciparum [2] and 0% in the experiment with HepG2.

Regarding `CN1CCN(c2ccc(-c3cc(-c4ccncc4)c(-c4ccc(Cl)c(O)c4)o3)cc2)CC1.Cl`, the figures for the Inhibition with Plasmodium falciparum [1], in the experiment on Plasmodium falciparum [2] and with HepG2 were 100%, 98% and 0%, respectively.

Take `CN1CCN(c2ccc(-c3cccc(NC(=O)c4cccc([N+](=O)[O-])c4)c3)nn2)CC1`: the Inhibition worked out at 99% with Plasmodium falciparum [1], 35% with Plasmodium falciparum [2] and 21% with HepG2.

On to `Cc1[nH]cnc1Cc1ccc2c(c1O)c1ccccc1n2C`, for which the Inhibition in the experiment with Plasmodium falciparum [1] stood at 90%; with Plasmodium falciparum [2] it was 16%; in the experiment on HepG2, 9%.
